# D2 PAM-1 = positively modulates the human D2 dopamine receptor allosterically. HEK293 T-REx D2, calcium flux, EC20 dopamine potentiation. hit rate 0.34% among 340,000. AID 485347. potentiation, % at 10 µM;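 active = potentiation over 3 SD above the plate norm, cut at about 30% in these data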
# Target sequence (P14416 whole entry, looked up): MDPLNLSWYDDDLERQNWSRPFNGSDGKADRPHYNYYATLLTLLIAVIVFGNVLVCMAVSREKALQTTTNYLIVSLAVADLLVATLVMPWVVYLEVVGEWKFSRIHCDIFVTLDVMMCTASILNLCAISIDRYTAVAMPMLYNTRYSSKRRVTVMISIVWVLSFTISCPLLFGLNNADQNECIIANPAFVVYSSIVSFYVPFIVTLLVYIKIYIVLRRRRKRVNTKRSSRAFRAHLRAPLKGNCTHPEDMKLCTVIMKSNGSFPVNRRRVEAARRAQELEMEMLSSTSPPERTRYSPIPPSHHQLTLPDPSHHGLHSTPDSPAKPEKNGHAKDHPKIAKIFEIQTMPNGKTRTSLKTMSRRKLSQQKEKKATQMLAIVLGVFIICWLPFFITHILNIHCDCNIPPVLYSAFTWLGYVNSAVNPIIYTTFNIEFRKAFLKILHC
#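 Cells plated with tetracycline inducer and held overnight at 30 C; calcium dye loaded 30–90 min at room temperature; baseline taken, compound added and read 180 s; EC20 dopamine then added and read 180 s.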
# D2 antag = antagonists of human D2 dopamine receptor; HEK293 TREx D2 cells, calcium flux, dopamine EC80; inhibition, % at 10 µM; AID 485344; hit rate 2% among 340,000; in the data active = inhibition above about 30%; inactive = below that, where a call was filed
#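 Dopamine at EC80 is the agonist stimulus; test compounds precede it by 180 s. Calcium flux read kinetically in a force-coupled, inducible HEK293 T-REx D2 cell line.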
# D2 ag-1 = human D2 receptor agonism in beta-arrestin assay | DiscoveRx PathHunter D2 beta-arrestin, luminescence, 90 min; 100% = 57 uM dopamine signal | activation, % (no concentration beside the values) | P14416 | hit rate 0.084% among 360,000; in the data active = activation above about 40%; inconclusive = between about 15% and that limit
#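 Agonist mode: compounds alone added to overnight-plated D2 PathHunter cells for 90 min at 37 C, with 57 uM final dopamine (EC100) defining full response. Beta-arrestin recruitment detected by chemiluminescent reagent, read after 1 h at ambient temperature.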
# D2 PAM-2 = human D2 receptor positive allosteric modulation | DiscoveRx D2 beta-arrestin cells, luminescence, 90 min; 100% = 57 uM dopamine signal | potentiation, % (no concentration beside the values) | hit rate 0.23% among 360,000; in the data active = potentiation above about 50%; inconclusive = mostly about 30% to 49%
#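 PathHunter beta-arrestin assay in DiscoveRx D2 cells. Compounds were added with an EC20 of dopamine (50 nM final) for 90 min at 37 deg C. Luminescence was read 1 h after detection reagent, with 57 uM dopamine as the EC100 control.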
# D2 ag-2 = D2 dopamine receptor (human) agonism | HEK293 T-REx D2 cells, calcium flux agonist mode | hit rate 0.53% among 340,000 | P14416 | activation, % at 2 µM;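 active = activation over 3 SD above normal in the single-dose calcium agonist read, cut at about 30% in these data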
#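 Agonism is scored from calcium flux in a force-coupled, inducible HEK293 cell line expressing D2, read kinetically for 180 s after compound addition against dopamine controls.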
# Numbers stand for hits; . = inactive; ? = inconclusive; / = not tested or not shown; ! = not active in a repeat. An excerpt weighted towards active compounds, which were near 2.4% of everything screened.
SMILES,D2 PAM-1,D2 antag,D2 ag-1,D2 PAM-2,D2 ag-2
O=C(c1cc(COc2ccc(F)cc2Cl)on1)N1CC[C@@H]2CCCC[C@H]2C1,.,.,.,.,.
CCOC(=O)C1CCN(C(=O)Cn2nc(C)n3c(cc4c(OC)cccc43)c2=O)CC1,.,/,/,/,/
Cc1cc(NC(=O)CSc2cn(CCNC(=O)c3ccccc3)c3ccccc23)no1,.,.,.,.,.
CSc1cccc(NC(=S)NCCCN2CCN(c3ccc(F)cc3)CC2)c1,.,43,.,.,.
O=C(NC1=C(Nc2ccc(F)cc2)C(=O)c2ccccc2C1=O)c1ccc(Cl)cc1,.,.,.,70,.
CC1=C(C(=O)Nc2ccc(Cl)cc2)C(c2cccs2)n2nc(SCc3cccc(C)c3)nc2N1 (stereo unspecified),.,/,/,/,.
CCOC(=O)C1=C(O)C(=O)N(c2ccc(S(N)(=O)=O)cc2)C1c1ccc(OC)cc1OC (stereo unspecified),42,.,.,.,.
CCC(=O)Nc1nc(-c2ccc3c(c2)OCCO3)cs1,.,32,.,.,.
CC(SCc1cc(=O)n2c([nH]c3ccccc32)c1C#N)C(=O)O (stereo unspecified),.,.,.,.,.
CC1CCN(S(=O)(=O)c2cccc(C(=O)NCC3CCCO3)c2)CC1 (stereo unspecified),.,.,.,.,.
OCCN1CCN(CC/C=C2/c3ccccc3Sc3ccc(C(F)(F)F)cc32)CC1,.,83,.,.,.
CCn1c(=O)n(-c2ccc3c(c2)OCO3)c2nc(-c3ccc(C(C)C)cc3)nc(C(N)=O)c21,.,/,/,/,.
NC(=S)N/N=C/c1ccc2ccccc2c1,.,48.1,.,.,.
O=S(=O)(c1ccc(-c2csc(-c3cccnc3)n2)cc1)N1CCCCC1,.,37,.,.,.
COc1ccccc1-c1oc2ccccc2c1C#CC(C)(C)O,.,52,.,.,.
CC1CCN(C(=O)c2ccc(Br)c(S(=O)(=O)N3CCOCC3)c2)CC1,.,.,.,.,.
CC(=O)O/N=C/c1c(N2CCOCC2)n(C)c2ccccc12,/,/,.,62,/
CN(c1ccccc1)S(=O)(=O)c1cccc(NC(=O)Cc2n[nH]c(=O)c3ccccc23)c1,.,.,.,.,.
COc1cc(C(=O)O/N=C(\N)c2cccc([N+](=O)[O-])c2)cc(OC)c1OC,.,.,?,55,.
CC1CCC(NC(=O)CCCn2sc3ccccc3c2=O)CC1 (stereo unspecified),.,39,.,.,.
Cc1cc(C(=O)COC(=O)c2ccc3c(c2)NC(=O)CS3)c(C)n1CCc1ccc(Cl)cc1,.,63,.,.,.
CNC(=O)N(O)C1N(/N=C/c2ccc(C)cc2)C(=S)SC1(C)C (stereo unspecified),.,.,.,.,.
NS(=O)(=O)c1cccc(NC(=O)c2ccc(NS(=O)(=O)c3cccc([N+](=O)[O-])c3)cc2)c1,/,/,.,.,/
O=C(CCN1CCCCC1)Nc1cccc(Cl)c1,.,57,.,.,.
Cc1nc2c(-c3ccccc3)c(C)nn2c(C)c1CCC(=O)NCc1ccc(F)cc1,.,/,/,/,/
SMILES,D2 PAM-1,D2 antag,D2 ag-1,D2 PAM-2,D2 ag-2
O=C(COCc1cc(-c2ccc3c(c2)OCO3)on1)N1CCCCC1,.,78,.,.,.
CC(CNC(=O)C1CCN(C(=O)c2cc3sccc3n2C)CC1)c1ccccc1 (stereo unspecified),.,/,/,/,.
O=C(CCN1CCCO1)N1CCCC(N2CCN(c3ccccc3F)CC2)C1 (stereo unspecified),.,.,.,.,.
COc1ccc(N(C(=O)CNC(=O)c2ccco2)C(C(=O)NC2CCCC2)c2ccncc2)cc1 (stereo unspecified),.,51.1,.,.,.
N#CC1=C(N)OC2=C(CC/C2=C\c2ccc(F)cc2)C1c1ccc(F)cc1 (stereo unspecified),.,37,/,/,40
COc1ccc(N2CCN(CCOc3ccc4c(C)cc(=O)oc4c3)CC2)cc1,.,72,.,.,.
C/C(Cn1nnc([N+](=O)[O-])n1)=N\NC(=O)c1ccccc1O,.,.,?,.,.
Cc1cc(C)c2c(=O)cc(C(=O)Nc3sc4c(c3C#N)CCCC4)oc2c1,.,/,/,/,/
COc1cccc(CN2CCN(C(=O)c3cccc(OC)c3)CC2)c1,.,.,.,.,.
CCn1cc(-c2nnnn2-c2ccc(Cl)cc2)c(=O)c2ccccc21,37.8,.,.,.,.
CC1=C(C#N)C2(O)C(=O)c3ccccc3C2(O)N1 (stereo unspecified),.,.,.,.,.
CCN(CC(=O)Nc1c(F)cccc1F)C(=O)Cc1c(C)nc2ccccc2c1C,.,.,.,.,.
Cc1ccc2nc(SCC(=O)Nc3cccc(Cl)c3)nc(=O)n2c1,.,.,.,.,.
O=C(CSc1nc2c(cnn2-c2cccc(Cl)c2)c(=O)[nH]1)NCC1CCCO1 (stereo unspecified),.,38.7,.,.,.
CCc1ccc(NC(=O)COc2cccc(-n3cnnn3)c2)cc1,.,37,.,.,.
COCCOc1ccc(C(F)(F)F)cc1NC(=O)c1ccc(C(F)(F)F)cc1,.,58.6,.,.,.
CN(n1cnc2ccccc2c1=O)S(C)(=O)=O,/,/,.,.,/
COc1ccc(OC)c(CCNC(=O)CN2C(=O)CC(C)(C)S(=O)(=O)c3ccccc32)c1,34,.,.,.,.
CCOC(=O)N1N=C(CC)CC1(O)C(F)(F)F (stereo unspecified),38.1,.,.,.,.
O=C(NCCc1csc(-c2ccc(C(F)(F)F)cc2)n1)c1ccc(F)c(F)c1,.,/,/,/,.
O=C(C[n+]1ccccc1)N/N=C/c1ccccc1Cl,.,36,.,.,.
CCCCN1CC(N2CCCCC2)CS1(=O)=O (stereo unspecified),/,/,.,.,/
O=C(COC(=O)c1cc[n+]([O-])cc1)NCCc1ccc(Cl)cc1Cl,.,34,.,.,.
CC1(C)OC2OC(C(=O)N/N=C/c3ccccc3F)C3OC(C)(C)OC3C2O1 (stereo unspecified),.,.,.,.,.
O=C(NC(=S)Nc1ccc(CN2CCOCC2)cc1)c1ccc([N+](=O)[O-])cc1Cl,.,.,.,.,.
SMILES,D2 PAM-1,D2 antag,D2 ag-1,D2 PAM-2,D2 ag-2
COc1ccc(OC)c(-c2csc(-c3c(N)c(C(=O)c4ccc(Cl)cc4)n4ccccc34)n2)c1,.,/,/,/,/
CS(=O)(=O)N1CCc2cc(C(=O)O)ccc21,31,.,.,.,.
O=C(Nc1cccc(Cl)c1)N1CCC(CN2CCOCC2)CC1,.,/,/,/,/
Cc1cc(C)cc(OCc2cc(=O)n3c4c(sc3n2)CCCC4)c1,.,/,/,/,.
Cc1cc(C(=O)Nc2ccccc2C)on1,.,.,.,.,.
COc1cccc(-n2c(-c3ccco3)nc3nc4ccccc4nc32)c1,.,.,.,.,.
O=C(C1COc2cc(S(=O)(=O)Nc3ccc(Cl)cc3)ccc2O1)N1CCCC1 (stereo unspecified),.,/,/,/,.
Cc1c(Cl)c(C(F)(F)F)nn1CC(=O)NCc1ccco1,/,39.9,.,.,.
Cc1ccc(NC(=O)c2cccc(N3C(=O)C4C5C=CC(C5)C4C3=O)c2)cc1C (stereo unspecified),.,.,.,.,.
CCOc1ccc(C(=O)NCC(c2ccc3c(c2)OCO3)N2CCN(C)CC2)cc1 (stereo unspecified),.,/,/,/,.
CCC1CCCCN1CCCCOc1cccc(Cl)c1 (stereo unspecified),.,54.9,.,.,.
COc1ccccc1NC(=O)C1=C(C)Nc2nnnn2C1c1cc(Br)c(O)c(OC)c1 (stereo unspecified),.,/,/,/,.
Cc1ccc(S(=O)(=O)N(C)C)cc1NC(=S)N1CCCCC1CO (stereo unspecified),.,39,.,.,.
